Bioassay records from PubChem.
TGFb SMAD3 inh: blocks TGF-b signaling. hit rate 1.2% among 410,000. AID 588855. HepG2 CAGA-GFP TGF-b/SMAD3 reporter, GFP fluorescence, 18 h; TGF-beta stimulated, 500 pg/mL final. Potency, µM (doses to about 46.1 µM), inactives show top-dose activity, negative = inhibition, actives largely listed as inhibitors; further: potency means the concentration at half of the fitted maximal effect; on the % scale 0 is the no-effect control and ±100 the full control effect; nearly all actives have a fitted effect of over 65% in size
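Read-out: total well GFP (ex488/em500-530) summed from mean per-cell fluorescence. Cells: HEPG2 CAGA-GFP, 1% FBS DMEM, 18 h at 37 degrees C with 500 pg/mL final TGF-beta. Unstimulated wells served as the full-inhibition control; stimulated DMSO wells = 0%.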
DT40 TDP1 CPT: DT40-hTDP1 cell growth loss with CPT | chicken DT40 Tdp1-/-;hTDP1 cells + 20 nM CPT, ATP luminescence, 48 h | Potency, µM (highest dose often 46.2 µM), for inactives: at the highest dose activity change, negative = growth inhibition, usual class: inhibitors | hit rate 12% among 420,000 | AID 686979; further: potency means the concentration at half of the fitted maximal effect; on the % scale 0 is the no-effect control and ±100 the full control effect; nearly all actives have a fitted effect of over 55% in size
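Chicken DT40 Tdp1-/- cells complemented with human TDP1, 400 cells/well, exposed to compounds plus 20 nM camptothecin for at least 48 h at 37 C; viability read as ATP content by CellTiter-Glo luminescence.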
TDP1 cell noCPT: qHTS for Inhibitors of human tyrosyl-DNA phosphodiesterase 1 (TDP1): qHTS in cells in absence of CPT; DT40 Tdp1-/- hTDP1 cells, no CPT, ATP luminescence, 48 h; Potency, µM (titrated, usually from 46.2 µM), without a hit: top-dose activity change, negative = growth inhibition, hits mostly inhibitors; hit rate 15% among 420,000; further: potency means the concentration at half of the fitted maximal effect; on the % scale 0 is the no-effect control and ±100 the full control effect; nearly all actives have a fitted effect of over 55% in size
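Compound effects on proliferation are scored in DT40 Tdp1-/-;hTDP1 cells in the absence of CPT. ATP levels (CellTiter-Glo luminescence) are recorded after a ≥48 hr, 37 °C incubation.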
IL1B secr inh: inflammasome signaling inhibition, IL-1 beta readout | THP-1 LPS/ATP IL-1B secretion, AlphaLISA, 16 h; hits give low values | activity change, % at 57.5 µM | hit rate 4.7% among 360,000; in the data active means activity change below about -50%; inconclusive means mostly about -30% to -49%; further: on the % scale 0 is the no-effect control and ±100 the full control effect
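Secreted IL-1B measured by AlphaLISA bead assay after 16 h compound exposure of THP-1 cells; compounds (final up to 57.5 uM) added 1 h before LPS (250 ng/mL) and ATP (1.25 mM) stimulation; lower signal means less secretion.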
TDP1 inh: TDP1 (human) enzyme inhibition; AID 485290; hit rate 0.28% among 350,000; recombinant TDP1, AlphaScreen DNA substrate cleavage; Q9NUW8; Potency, µM (series often up to 130 µM), without a hit: at the top dose activity change, negative = inhibition, actives largely listed as inhibitors; further: potency means the concentration at half of the fitted maximal effect; on the % scale 0 is the no-effect control and ±100 the full control effect; nearly all actives have a fitted effect of over 40% in size
Target sequence (Q9NUW8 whole entry, looked up): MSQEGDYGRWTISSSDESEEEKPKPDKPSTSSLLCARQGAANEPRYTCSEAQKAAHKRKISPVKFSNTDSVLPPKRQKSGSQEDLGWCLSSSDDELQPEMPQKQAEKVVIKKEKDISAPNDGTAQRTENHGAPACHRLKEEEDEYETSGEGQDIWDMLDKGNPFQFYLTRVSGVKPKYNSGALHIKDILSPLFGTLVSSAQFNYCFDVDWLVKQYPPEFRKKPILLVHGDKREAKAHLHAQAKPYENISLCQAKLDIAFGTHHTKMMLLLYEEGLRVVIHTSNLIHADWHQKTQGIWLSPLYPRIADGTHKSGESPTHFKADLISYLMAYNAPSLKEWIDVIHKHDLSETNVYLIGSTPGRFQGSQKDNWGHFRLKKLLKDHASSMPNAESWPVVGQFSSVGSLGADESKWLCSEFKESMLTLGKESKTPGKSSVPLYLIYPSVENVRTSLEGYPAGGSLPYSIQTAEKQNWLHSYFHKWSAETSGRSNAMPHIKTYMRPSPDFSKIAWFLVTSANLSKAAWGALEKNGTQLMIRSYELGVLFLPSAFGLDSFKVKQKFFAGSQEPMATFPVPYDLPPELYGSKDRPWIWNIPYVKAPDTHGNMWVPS
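Recombinant E. coli-expressed Tdp1 (1 nM) preincubated with compound 15 min at RT, then 5'-biotin/3'-phosphotyrosine-FITC DNA substrate (15 nM) added for 5 min. AlphaScreen beads (10 ug/ml) added, 10 min RT; tyrosine-FITC cleavage read as signal loss.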
HepG2 viability: HepG2 cytotoxicity, counter-screen for TGF-b inhibitors; HepG2 CAGA-GFP viability, ATP luminescence, 18 h; Potency, µM (doses to about 46.1 µM), without a hit: at the top dose activity change, negative = cytotoxicity, usual class: cytotoxic; hit rate 0.76% among 410,000; further: potency means the concentration at half of the fitted maximal effect
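HepG2 CAGA-GFP cells (1000/well, DMEM with 1% FBS) received compound, then TGF-beta at 500 pg/mL final, and were incubated 18 hours at 37 degrees C. Viability was read by CellTiter-Glo luminescence. Media-only wells were set as complete cell-killing and DMSO as no toxicity.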
Active calls of the source: *; i = inactive; ? = inconclusive; . = no result given; [ ] = dose if it differs, or a comment. Shown are actives, neighbours in structure and some others; about 18% of the full set was active somewhere. Unless noted, the call rests on the fitted dose curve; in most records, active means well fitted curve in the direction sought with a large enough effect; inconclusive means small, poorly fitted or top-dose-only effect, or another doubt; inactive means no such curve, though single readings can be large; an effect the other way counts as inactive or inconclusive.

SMILES	TGFb SMAD3 inh	DT40 TDP1 CPT	TDP1 cell noCPT	IL1B secr inh	TDP1 inh	HepG2 viability
CCN(CC)CCCNC(=O)C1c2ccccc2C(=O)N(C)C1c1ccc(OC)cc1 (configuration not stated)	-2%	-8%	2.3µM*	0	2%	3%
Cc1cccc(OCC(=O)Nc2c(C)ccc3nsnc23)c1C	?	15µM*	?	.	5%	-45%
CN1/C(=C\C=C2/C(=O)Oc3ccccc3C2=O)C(C)(C)c2ccccc21	184%	?	?	?	3%	-31%
O=C(COC(=O)c1ccc(NC(=O)C2CC=CCC2C(=O)O)cc1)c1ccccc1 (configuration not stated)	0%	15%	9%	27	.	4%
COc1c2ccoc2nc2c(OC)c(OC[C@@H](O)C(C)(C)O)ccc12	-10%	3%	?	-16	.	1%
Cc1ccccc1OC(C)C(=O)Nc1ccc2c(c1)OCCO2 (configuration not stated)	13%	-13%	4%	-7	2%	-1%
O=C(NCc1ccccc1)c1cc(C2CCCCN2C(=O)CCc2ccccc2)on1 (configuration not stated)	-1%	?	-19%	-11	.	-7%
CCc1noc(C)c1C(=O)N1CCN(c2cccc(Cl)c2)CC1	-11%	?	?	9	.	-21%
O=C(Nc1nnc(-c2ccccc2Cl)o1)c1ccc(S(=O)(=O)N2CCCCCC2)cc1	?	4.6µM*	5.8µM*	43	13%	-7%
O=C(Cc1sc(Nc2ccccc2)nc1-c1ccccc1)NCc1ccccc1	?	16µM*	?	-68*	-3%	-21%
O=C(Nc1ccccc1F)C(Cc1ccccc1)n1cccc1 (configuration not stated)	-11%	?	15µM*	.	9%	-22%
C=C1C(=O)O[C@H]2[C@H]1CC/C(C)=C\CC[C@@]1(C)O[C@@H]21	.	2.4µM*	2.7µM*	.	.	.
Cc1ccccc1S(=O)(=O)Cc1ccc(C(=O)NC2CC2)o1	-12%	-1%	15%	9	2%	-23%
CC(C)S(=O)(=O)c1csc(NC(=O)Nc2cc(Cl)ccc2Cl)c1Cl	-1%	16µM*	?	-101*	3%	-3%
COC(=O)c1csc(C(=O)c2c[nH]c3ccccc23)n1	.	.	.	.	11%	.
O=C(NCCc1ccccc1)c1ccc(NC(=O)c2cccnc2)cc1	11%	-15%	?	-9	.	14%
NC(Cc1ccc(Cl)cc1)c1csc(Nc2ccc(-c3ccccc3)nn2)n1 (configuration not stated)	?	6.5µM*	-90%	-50*	.	-88%
Cc1c(Cl)cccc1NC(=O)Cn1nc(C(F)(F)F)c2c1CCC2	?	-25%	-4%	.	0%	-18%
Cc1ccc(C)c(NC(=S)N2CCCCCC2)c1	-2%	21µM*	16µM*	25	-3%	-1%
COc1cc(OC)cc(C(=O)NNC(=O)CCC(=O)c2cccs2)c1	-9%	1%	5%	i	2%	10%
CC(C)(C)c1csc(NC(=O)c2ccccc2O)n1	?	-23%	?	-83*	.	-12%
O=C(NCC(=O)N1CCN(c2ccccc2)CC1)c1ccco1	-11%	-1%	?	-10	3%	5%
COC(=O)c1ccccc1NC(=O)Cn1cnc2sc(C)c(S(=O)(=O)N3CCC(C)CC3)c2c1=O	-21%	?	?	.	9%	-18%
Cc1ccc(OCc2ccc(Br)cc2)c([N+](=O)[O-])n1	.	.	.	.	-3%	.
c1ccc(-c2nc3ccccn3c2-c2ccccc2)cc1	5%	?	12µM*	0	.	7%
SMILES	TGFb SMAD3 inh	DT40 TDP1 CPT	TDP1 cell noCPT	IL1B secr inh	TDP1 inh	HepG2 viability
CCc1ccc(NC(=O)c2cc3c(=O)n(Cc4cccs4)ccc3nc2C)cc1	?	16µM*	18µM*	.	8%	-32%
CCOc1ccccc1Nc1sc(C(=O)c2ccc(Cl)cc2)c(N)c1S(=O)(=O)c1ccccc1	0%	-30%	?	.	1%	-5%
CC(C)=CCC/C(C)=C/CNC(=O)C[C@H]1C[C@H](C(=O)N2CCCCC2)[C@@]2(CCc3ccccc3)c3[nH]c4cc(CCC(=O)N(C)C)ccc4c3CCN2C1=O	-4%	10µM*	8.2µM*	-68*	1%[56.1 µM]	10%
Cc1ccc(CNC(=O)Cn2c(=O)cc(-c3ccccc3)c3c(C)nn(C)c32)cc1	?	-17%	-15%	.	6%	1%
Cc1ccccc1C(=O)N1CCN(C(c2ccccc2)c2ccccc2)CC1	?	?	23µM*	-29	0%	-30%
CCNC(=O)c1ccc2nc(CCc3ccccc3)oc2c1	8%	-23%	-19%	.	1%	-2%
O=C(Nc1nc(-c2cc(Cl)sc2Cl)cs1)c1ccc(Br)s1	1%	18µM*	16µM*	-27	3%	0%
CCCC(=O)Nc1c2c(nc3ccccc13)N(c1ccccc1)CC2	-10%	?	?	0	5%	2%
Cc1ccc(Cn2c(O)c(N=NC(=S)Nc3ccccc3F)c3cc(S(=O)(=O)N4CCOCC4)ccc32)cc1	3%	3.7µM*	2.1µM*	-12	9%	-15%
Cc1ccc(S(=O)(=O)N2CCN(c3nc(-c4ccnnc4)nc4ccccc34)CC2)cc1	.	?	16µM*	.	-1%	.
Cn1cc(C[C@H](NC(=O)OC(C)(C)C)C(=O)N[C@@H](CO)Cc2ccccc2)c2ccccc21	-21%	18µM*	?	-6	.	-21%
Cc1occc1C(=O)N1CCN(C(c2ccccc2)c2ccccc2)CC1	-24%	?	?	-14	9%	-3%
